In all, about 220,000 compounds went through this assay and about 1,600 (0.73%) were called active. This is one part of a sample in which actives are shown more often than they occur.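 Rule for the calls: active = mean inhibition across duplicate retests at 20 µM reaching about 50% (limit read from the data); inactive = the rest, inconclusive results apart.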
Biological target: Runt-related transcription factor 1 (Homo sapiens) + Core-binding factor subunit beta (Homo sapiens) (UniProt Q01196+Q13951)
Assay: inhibitors of RUNX1 Runt–CBFb-SMMHC binding, primary screen, biochemical, FRET, Cerulean-Runt, Venus-CBFb-SMMHC, uHTS (AID 1434);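 note: 0% = DMSO wells and 100% = wells with excess untagged CBFb-SMMHC; inhibitors lower the FRET ratio by blocking Runt binding to CBFb-SMMHC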
Conditions: Cerulean-Runt/Venus-CBFb-SMMHC FRET ratio 530/480, 1 h, at 20 µM, stronger effect = higher value

Sequence of Runt-related transcription factor 1 (Homo sapiens) + Core-binding factor subunit beta (Homo sapiens) (Q01196 whole entry, looked up): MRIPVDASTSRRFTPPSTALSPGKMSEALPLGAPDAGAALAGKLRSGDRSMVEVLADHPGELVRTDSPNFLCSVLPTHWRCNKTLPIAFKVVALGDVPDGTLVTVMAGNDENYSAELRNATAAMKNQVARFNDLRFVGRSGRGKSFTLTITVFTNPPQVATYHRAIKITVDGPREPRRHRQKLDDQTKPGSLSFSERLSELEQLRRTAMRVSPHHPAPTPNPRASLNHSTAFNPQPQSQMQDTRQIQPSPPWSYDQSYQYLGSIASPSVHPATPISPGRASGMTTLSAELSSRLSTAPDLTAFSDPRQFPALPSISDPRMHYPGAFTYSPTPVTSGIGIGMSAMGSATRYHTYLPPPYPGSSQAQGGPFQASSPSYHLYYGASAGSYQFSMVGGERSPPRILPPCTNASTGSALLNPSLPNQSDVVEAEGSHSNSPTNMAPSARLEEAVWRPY
Sequence of Runt-related transcription factor 1 (Homo sapiens) + Core-binding factor subunit beta (Homo sapiens) (Q13951 whole entry, looked up): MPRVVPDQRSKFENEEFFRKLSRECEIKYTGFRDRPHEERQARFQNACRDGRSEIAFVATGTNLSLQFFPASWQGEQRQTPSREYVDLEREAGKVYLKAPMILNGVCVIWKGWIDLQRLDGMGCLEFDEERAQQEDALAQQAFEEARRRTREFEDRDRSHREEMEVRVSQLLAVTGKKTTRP

SMILES | inhibition | inhibition (retest duplicate average) [%]
CCOC(=O)C1=C(N)N(c2ccc(C)cc2)C2=C(C(=O)CCC2)C1c1cccs1 (configuration not stated) | -7.1% (inactive) | –
COc1ccc(-c2cc3ccc(OCc4nn[nH]n4)cc3oc2=O)cc1 | 16.9% (inactive) | –
COc1ccc(OCCNS(=O)(=O)Cc2ccccc2)cc1 | 2.9% (inactive) | –
Cc1ccc(-n2ncc3c(=O)n(-c4ccc(C)c(C)c4)c(-c4ccco4)nc32)cc1 | 1.4% (inactive) | –
COc1cccc2sc(NNC(=O)c3nc4ccccc4s3)nc12 | 3.6% (inactive) | –
CCCCc1ccc(NC(=S)N2CCCC(CO)C2)cc1 (configuration not stated) | -1.7% (inactive) | –
COc1cccc(NC(=O)CN(C)C(=O)/C=C/c2cc(OC)ccc2OC)c1 | -3.2% (inactive) | –
CCC(C)(C)n1nnnc1CN1CCN(c2nc3ccc(C)cc3cc2C#N)CC1 | 54% (active) | 79.1
O=C(Nc1nccs1)c1cc(S(=O)(=O)N2CCOCC2)c(Cl)cc1Cl | -1% (inactive) | –
CCN(CC)c1ccc2cc(C(=O)O)c(=O)oc2c1 | 77.6% (active) | 71.5
CC(C)C1Nc2c(C(=O)O)cccc2C(Nc2ccccc2C(=O)O)C1(C)C (configuration not stated) | -10% (inactive) | –
O=c1[nH]c(CN2CCN(S(=O)(=O)c3ccc4c(c3)OCCO4)CC2)nc2sc3c(c12)CCCC3 | -6.3% (inactive) | –
Cc1cc(C)c2nc(SCCC#N)nc(C)c2c1 | -2.1% (inactive) | –
COc1ccc(CCN=C2SCC(=O)N2Cc2ccccc2)cc1OC | -0.6% (inactive) | –
COc1ccc(CCN(C)CCN2C(=O)c3ccccc3C2=O)cc1OC | 6.2% (inactive) | –
CN1C(=O)/C(=C/C=C2\SCCN2C)OC1=S | 84.2% (active) | 79.9
CCN(CC)c1ccc2oc(=O)c(C)nc2c1 | -81.6% (inactive) | –
CCC(C)NC(=O)c1c(N)n(/N=C/c2cccs2)c2nc3ccccc3nc12 (configuration not stated) | -0.5% (inactive) | –
CCCc1cc(=O)oc2c(C)c(O)c(CN3CCCCC3)cc12 | 70.4% (active) | 121
O=C(CSc1nc(O)c(Cc2ccccc2)c(=O)[nH]1)Nc1nc2c(s1)CCCC2 | 2.5% (inactive) | –
O=C1OC(/C=C/c2ccccc2)=NC/1=C/c1ccco1 | -22.3% (inactive) | –
CS(=O)(=O)c1sc2nc(-c3ccccc3)cc(-c3ccccc3)c2c1N | 83.9% (active) | 108
COc1cc(/C=N/NC(=S)Nc2cccnc2)cc(OC)c1O | 3% (inactive) | –
CCOC(=O)c1c(NC(=S)Nc2ccccc2)sc2c1CCN(C)C2 | 159% (active) | 140

SMILES | inhibition | inhibition (retest duplicate average) [%]
O=C(Cn1c(-c2ccccn2)nc2ccccc21)NCCN1CCOCC1 | -0.1% (inactive) | –
CCCN1C2=C(C(=O)CCC2)C(c2ccc(O)c(Br)c2)C2=C1CCCC2=O | 118% (active) | 118
Cc1cc2nc(C(F)(F)F)cc(-c3cccs3)n2n1 | -2.5% (inactive) | –
CC(=O)c1c(C)[nH]c(C(=O)OCC(=O)Nc2cc(S(=O)(=O)N3CCCCC3)ccc2C)c1C | -9.5% (inactive) | –
COc1ccc(OC)c2[nH]c(=O)c(CCNC(=O)C(=O)c3c[nH]c4ccccc34)cc12 | 0.3% (inactive) | –
C=CCSc1nc(N)cc(=O)[nH]1 | 0.7% (inactive) | –
CCCCN(C(=O)/C=C/c1ccco1)c1c(N)n(CC(C)C)c(=O)[nH]c1=O | 8.5% (inactive) | –
Cc1cc(C)n(CC(C)NCc2c(C(=O)N3CCOCC3)nc3c(C)cccn23)n1 (configuration not stated) | -0.8% (inactive) | –
O=C(COC(=O)/C=C/c1cccc(Cl)c1)NCCc1ccccc1 | 0.9% (inactive) | –
CCC(C)(C)n1nnnc1C(c1cccs1)N1CCN(c2nc3ccccc3s2)CC1 (configuration not stated) | -1% (inactive) | –
CCCCN1C(=O)/C(=C/C=C2/C=Cc3ccccc3N2CC)SC1=S | -1.7% (inactive) | –
CCCN(CC(=O)Nc1ccc(OC)c(OC)c1)CC(=O)Nc1ccc(F)c(F)c1F | -1.9% (inactive) | –
COC(=O)Cc1cc(=O)oc2c(C)c(O)ccc12 | 77.6% (active) | 71.5
c1ccc(-c2cc3c(NCC4COc5ccccc5O4)ncnc3s2)cc1 (configuration not stated) | 8.3% (inactive) | –
O=C(COC(=O)/C=C/c1ccc2c(c1)OCO2)NC1CCS(=O)(=O)C1 (configuration not stated) | 0.9% (inactive) | –
CCOC(=O)c1c(NC(=S)Nc2ccccc2C)sc2c1CCC2 | 4% (inactive) | –
COCCCn1c2nc3ccccc3nc2c2c(=O)n(Cc3ccc(Cl)cc3)c(C)nc21 | 7.3% (inactive) | –
COCc1cc(=O)oc2cc(NS(=O)(=O)c3ccc(C)cc3)ccc12 | 80.2% (active) | 71.8
CCOC(=O)c1c(Cc2ccc(Cl)cc2)c[nH]c1C | -2.1% (inactive) | –
CCc1ccc(CNC(=O)C2CC(=O)N(CCc3ccc(C)cc3)C2)cc1 (configuration not stated) | -1.7% (inactive) | –
COc1ccc2c(CN3CCN(S(=O)(=O)c4cccs4)CC3)cc(=O)oc2c1 | 12.6% (inactive) | –
COc1ccc(C2C(C#N)=C(N)Oc3cc(N)ccc32)cc1OC (configuration not stated) | 102% (active) | 108
COc1ccc(N2CCN(C(=O)CSc3nc4cc(OC)c(OC)cc4cc3C#N)CC2)cc1 | 9.4% (inactive) | –
CSc1sc(C)cc1C1C(C#N)=C(N)N(c2cccnc2)C2=C1C(=O)CCC2 (configuration not stated) | 76.1% (active) | 73.7

SMILES | inhibition | inhibition (retest duplicate average) [%]
N#CCc1ccc(OC(=O)c2cccnc2)cc1 | 3% (inactive) | –
COc1ccc(/C=C2\SC(=S)N(CC(=O)NNC(=O)c3ccncc3)C2=O)cc1 | -217% (inactive) | –
N#CC1=C(N)Oc2c(ccc3cccnc23)C1c1ccncc1 (configuration not stated) | -1.6% (inactive) | –
COCCCn1c(CCC(=O)O)ccc1-c1ccc(F)cc1 | 26.6% (inactive) | –
CCOc1ccc(C(=O)NCCCN2CCCC2=O)cc1 | -3.7% (inactive) | –
Cc1cc(C)cc(NC(=O)NC2CCN(CC(=O)Nc3cccc(Cl)c3C)CC2)c1 | 0.9% (inactive) | –
COCCn1c(=O)[nH]c2cc(C(=O)NCc3cccnc3)ccc2c1=O | -3.4% (inactive) | –
CC(C)CCNC(=O)C1CCC(CNc2c(N3CCC(C)CC3)c(=O)c2=O)CC1 (configuration not stated) | -1.8% (inactive) | –
CCN1C(=O)/C(=C\N2CCN(c3ccccc3)CC2)SC1=S | -1.5% (inactive) | –
CC(C)c1ccc(Nc2ncccc2C#N)cc1 | 2.1% (inactive) | –
N#CC1=C(N)Oc2cc(O)ccc2C1C1CCCCC1 (configuration not stated) | 120% (active) | 132
COc1ccc(-n2cnc3cc(C(=O)NC4CCCC4)ccc32)cc1 | 0.8% (inactive) | –
CCC(C)(C)n1nnnc1C(c1cccs1)N1CCN(Cc2ccccc2)CC1 (configuration not stated) | 3.1% (inactive) | –
CCCCN(CCCC)CC(O)Cn1c2ccccc2c(=O)c2ccccc21 (configuration not stated) | 81% (active) | 70.6
CC(C)NC(=O)C(=O)NCCCOC(C)C | -0.3% (inactive) | –
CNC(=O)c1cccc2nc3ccccc3nc12 | 9% (inactive) | –
N#Cc1c(C(F)(F)F)cc(-c2ccccc2)nc1SCC(=O)N1CCOCC1 | -9.3% (inactive) | –
CC(=O)Nc1cc2ccc(OC(C)=O)cc2oc1=O | 58.6% (active) | 119
O=c1c(-c2ccccc2)coc2cc(O)ccc12 | -4.05% (inactive) | –
CC(=O)Oc1ccc2c(C)c(CC(C)O)c(=O)oc2c1 (configuration not stated) | 119% (active) | 116
Cc1ccc(C(=O)O)cc1NC(=O)c1ccc(Cn2nc(C)c(Cl)c2C)o1 | -2.9% (inactive) | –
CCCCCCCN=C(C)c1ccccc1O | -0.5% (inactive) | –
CNc1[nH]ncc1[N+](=O)[O-] | 7.1% (inactive) | –
Cc1ccc(C2Nc3ccccc3C(=O)N2CCN2CCNC2=O)cc1 (configuration not stated) | 2.4% (inactive) | –

SMILES | inhibition | inhibition (retest duplicate average) [%]
CC(Sc1nc2ccccc2c(=O)n1Cc1ccco1)C(=O)c1ccccc1 (configuration not stated) | 2.5% (inactive) | –
CCN1CCc2nc(NC(=O)c3cc(F)c(F)cc3Cl)sc2C1 | 52.5% (active) | 76.5
N/C(=N\OC(=O)CC1CCCCC1)c1ccccc1 | 3.7% (inactive) | –
CC(C)n1c(-c2ccncc2)n[nH]c1=S | -1.2% (inactive) | –
CCCn1c(N)c(C(=O)CSc2nnc(-c3cccnc3)n2-c2ccc(C)cc2C)c(=O)[nH]c1=O | 0.2% (inactive) | –
COc1ccc(Cl)cc1S(=O)(=O)N1CCC(O)(c2ccc(Cl)cc2)CC1 | -1.4% (inactive) | –
Cc1nc(C(=O)Nc2ccc(Cl)cc2)sc1C1(C)CC(c2ccccc2)=NO1 (configuration not stated) | -2.6% (inactive) | –
CCOc1ccc2cc(C#N)c(SCC(=O)OC)nc2c1 | -89.9% (inactive) | –
Cc1cc2c(cc1C)[n+](C)cn2CC(O)COCC1CC=CCC1 (configuration not stated) | 7.6% (inactive) | –
CCOC(=O)CNC(=O)CSc1nnc(-c2cccc(OC)c2)n1CC | 60.6% (active) | 67.7
Cc1cccc(-n2ncc(C#N)c2-n2cccc2)c1 | -1.3% (inactive) | –
COc1ccc2c(c1)CCc1c(C(=O)N3CCCC3)noc1-2 | -2.4% (inactive) | –
COc1ccc(OCCCn2cccc2/C=C2/C(=N)N3OC(C)=CC3=NC2=O)cc1 | 0.8% (inactive) | –
CN(C)c1ccnc2sc(C(=O)c3ccccc3)c(N)c12 | 39.2% (inactive) | –
O=C(Nc1ccc2ccccc2c1)/C(=C\c1ccc2c(c1)OCO2)NC(=O)c1ccco1 | -21.7% (inactive) | –
Cc1cc(C)nc(SC2CCCCC2NS(=O)(=O)c2ccc(Cl)cc2)n1 (configuration not stated) | 2% (inactive) | –
CS(=O)(=O)N(CC(O)Cn1c2ccccc2c2ccccc21)c1cccc2ccccc12 (configuration not stated) | 1.2% (inactive) | –
CCOC(=O)N1CC=C2C(C#N)=C(N)C(C#N)(C#N)[C@H](c3cccs3)[C@H]2C1 | -18.3% (inactive) | –
C=CCCN(Cc1ccccc1)S(=O)(=O)c1ccccc1Br | -2.3% (inactive) | –
CCCc1cc(=O)[nH]c(SCc2cc(=O)oc3c(C)c(C)ccc23)n1 | 1.9% (inactive) | –
CCO[C@H]1OC(C(=O)NCc2ccccc2)=C[C@@H](c2coc3ccccc3c2=O)[C@@H]1CCCO | -0.8% (inactive) | –
COc1ccc(C2CC(c3cccs3)=NN2c2ccccc2)cc1 (configuration not stated) | 91% (active) | 53.7
